In all, about 5,500 compounds went through this assay and about 2,000 (36%) were called active. About 18% were inconclusive and are not listed. Cut-off read from the data, not from the text of the source: active = normalized growth mostly below about 0.91 (no sharp cut-off); inconclusive = no clear call, values can overlap the other calls; inactive = mostly above about 0.92. This is one part of the list.
Assay: chemical genetic growth profiling, strain panel (AID 1159580);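 note: tested at 20 µM; growth read once vehicle control cultures reached saturation at 30 °C; 1 = growth at the plate median or of vehicle wells; lower values mean less growth of the strain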
Conditions: growth OD
[1] = S. cerevisiae deletion strains, locus YAL040C, strain CLN3, hits give low values
[2] = S. cerevisiae deletion strains, locus YCL061C, strain MRC1 (second series), hits give low values
[3] = S. cerevisiae deletion strains, locus YDR363W, strain ESC2, hits give low values
[4] = S. cerevisiae deletion strains, locus YER002W, strain NOP16, hits give low values
[5] = S. cerevisiae deletion strains, locus YGR078C, strain PAC10, hits give low values
[6] = S. cerevisiae deletion strains, locus YGR229C, strain SMI1, hits give low values
[7] = S. cerevisiae deletion strains, locus YJR075W, strain HOC1, hits give low values
[8] = S. cerevisiae deletion strains, locus YNL128W, strain TEP1, hits give low values
[9] = S. cerevisiae deletion strains, locus YNL153C, strain GIM3, hits give low values
[10] = S. cerevisiae deletion strains, locus YNL175C, strain NOP13, hits give low values
[11] = S. cerevisiae deletion strains, locus YNL197C, strain WHI3, hits give low values
[12] = S. cerevisiae deletion strains, locus YNL224C, strain SQS1, hits give low values
[13] = S. cerevisiae deletion strains, locus YNL322C, strain KRE1, hits give low values
[14] = S. cerevisiae deletion strains, locus YOR083W, strain WHI5 (second series), hits give low values
[15] = S. cerevisiae deletion strains, locus YPL055C, strain LGE1, hits give low values
[16] = S. cerevisiae deletion strains, locus YPL241C, strain CIN2, hits give low values
[17] = S. cerevisiae deletion strains, locus YAL013W, strain DEP1, hits give low values
[18] = S. cerevisiae deletion strains, locus YDR150W, strain NUM1, hits give low values
[19] = S. cerevisiae deletion strains, locus YMR263W, strain SAP30, hits give low values
[20] = S. cerevisiae deletion strains, locus YBR229C, strain ROT2, hits give low values
[21] = S. cerevisiae deletion strains, locus YDL101C, strain DUN1, hits give low values
[22] = S. cerevisiae deletion strains, locus YEL061C, strain CIN8, hits give low values
[23] = S. cerevisiae deletion strains, locus YHR030C, strain SLT2, hits give low values
[24] = S. cerevisiae deletion strains, locus YHR087W, strain rtc3, hits give low values
[25] = S. cerevisiae deletion strains, locus YJL187C, strain SWE1, hits give low values
[26] = S. cerevisiae deletion strains, locus YJR043C, strain POL32, hits give low values
[27] = S. cerevisiae deletion strains, locus YLR039C, strain RIC1, hits give low values
[28] = S. cerevisiae deletion strains, locus YLR058C, strain SHM2 (second series), hits give low values
[29] = S. cerevisiae deletion strains, locus YLR085C, strain ARP6, hits give low values
[30] = S. cerevisiae deletion strains, locus YLR262C, strain YPT6, hits give low values
[31] = S. cerevisiae deletion strains, locus YML094W, strain GIM5, hits give low values
[32] = S. cerevisiae deletion strains, locus YMR219W, strain ESC1, hits give low values
[33] = S. cerevisiae deletion strains, locus YNL298W, strain CLA4 (second series), hits give low values
[34] = S. cerevisiae deletion strains, locus YNR030W, strain Alg12, hits give low values
[35] = S. cerevisiae deletion strains, locus YPR135W, strain CTF4, hits give low values
[36] = S. cerevisiae deletion strains, locus YCL061C, strain MRC1, hits give low values

Measured: normalized growth

CC1(C(=O)O)C2CCC(O2)C1(C)C(=O)O (stereo unspecified)
active: [4] 0.914 | [10] 0.904 | [11] 0.884 | [12] 0.914 | [14] 0.833
inactive: [1] 0.902 | [2] 0.984 | [3] 0.982 | [5] 0.985 | [6] 1 | [7] 1.03 | [8] 0.943 | [9] 0.886 | [13] 0.989 | [15] 1.04 | [16] 0.97

O=C(O)C1C2CCC(O2)C1C(=O)O (stereo unspecified)
inactive: [17] 1.04 | [1] 0.983 | [2] 1 | [18] 1 | [3] 1 | [4] 0.996 | [5] 0.985 | [7] 1.02 | [19] 0.995 | [9] 1 | [10] 1.01 | [11] 0.998 | [12] 1.02 | [14] 1.06 | [15] 1.06

CCOC(=O)c1cc(C)nc(Sc2ccccc2)c1C#N
active: [17] 0.931 | [20] 0.889 | [21] 0.897 | [5] 0.763 | [24] 0.787 | [25] 0.854 | [26] 0.91 | [7] 0.573 | S. cerevisiae deletion strains, locus YKL190W, strain CNB1, hits give low values 0.898 | [28] 0.858 | [32] 0.877 | [19] 0.907 | [9] 0.916 | [33] 0.785 | [13] 0.885 | [34] 0.746 | [16] 0.83
inactive: [18] 0.852 | [22] 0.917 | [23] 0.841 | [27] 0.895 | [29] 0.787 | [30] 0.86 | [31] 0.917 | S. cerevisiae deletion strains, locus YMR307W, strain GAS1, hits give low values 0.754 | [15] 0.844 | [35] 1.12

CCOC(=O)COc1nc(-c2cccs2)cc(C(F)(F)F)c1C#N
inactive: [17] 0.995 | [20] 0.97 | [36] 1 | [21] 0.963 | [18] 0.975 | [22] 0.975 | [5] 0.978 | [6] 0.989 | [23] 0.827 | [24] 0.961 | [25] 0.966 | [26] 1.01 | [7] 0.979 | [27] 0.946 | [28] 0.972 | [29] 0.949 | [30] 0.991 | [31] 0.922 | [32] 0.988 | [19] 1.04 | [8] 0.982 | [9] 0.98 | [33] 0.932 | [13] 0.98 | [34] 0.967 | [15] 0.971 | [16] 1.08 | [35] 0.943 | S. cerevisiae strains, strain wild type, hits give low values 0.965

Cc1c(Cc2ccc(F)cc2)c(=O)oc2cc(O)ccc12
active: [23] 0.83
inactive: S. cerevisiae deletion strains, locus YAR019C, strain CDC15, hits give low values 0.973 | S. cerevisiae deletion strains, locus YBL105C, strain PKC1, hits give low values 0.986 | S. cerevisiae deletion strains, locus YBR135W, strain CKS1, hits give low values 0.98 | S. cerevisiae deletion strains, locus YBR136W, strain MEC1, hits give low values 0.963 | S. cerevisiae deletion strains, locus YBR160W, strain CDC28, hits give low values 0.981 | S. cerevisiae deletion strains, locus YDL017W, strain CDC7, hits give low values 0.983 | S. cerevisiae deletion strains, locus YDL028C, strain MPS1, hits give low values 0.976 | [21] 0.979 | S. cerevisiae deletion strains, locus YDL108W, strain KIN28, hits give low values 0.978 | S. cerevisiae deletion strains, locus YDL132W, strain cdc53, hits give low values 0.978 | S. cerevisiae deletion strains, locus YDL214C, strain PRR2, hits give low values 0.967 | S. cerevisiae deletion strains, locus YDR052C, strain DBF4, hits give low values 0.987 | S. cerevisiae deletion strains, locus YDR054C, strain cdc34, hits give low values 0.975 | S. cerevisiae deletion strains, locus YDR226W, strain ADK1, hits give low values 0.987 | S. cerevisiae deletion strains, locus YDR477W, strain SNF1, hits give low values 0.971 | S. cerevisiae deletion strains, locus YER123W, strain YCK3, hits give low values 0.99 | S. cerevisiae deletion strains, locus YER133W, strain GLC7, hits give low values 0.977 | S. cerevisiae deletion strains, locus YFL009W, strain cdc4, hits give low values 0.973 | S. cerevisiae deletion strains, locus YFL029C, strain CAK1, hits give low values 0.97 | S. cerevisiae deletion strains, locus YFR003C, strain YPI1, hits give low values 0.985 | S. cerevisiae deletion strains, locus YFR019W, strain FAB1, hits give low values 0.988 | S. cerevisiae deletion strains, locus YFR028C, strain CDC14, hits give low values 0.972 | S. cerevisiae deletion strains, locus YGR040W, strain KSS1, hits give low values 0.954 | S. cerevisiae deletion strains, locus YGR052W, strain FMP48, hits give low values 1.02 | S. cerevisiae deletion strains, locus YGR092W, strain DBF2, hits give low values 0.944 | S. cerevisiae deletion strains, locus YHR079C, strain IRE1, hits give low values 0.91 | S. cerevisiae deletion strains, locus YHR082C, strain KSP1, hits give low values 0.968 | S. cerevisiae deletion strains, locus YHR205W, strain SCH9, hits give low values 0.958 | S. cerevisiae deletion strains, locus YIL147C, strain SLN1, hits give low values 0.983 | S. cerevisiae deletion strains, locus YJL095W, strain BCK1, hits give low values 0.923 | S. cerevisiae deletion strains, locus YJL128C, strain PBS2, hits give low values 0.956 | S. cerevisiae deletion strains, locus YJL157C, strain FAR1, hits give low values 0.966 | S. cerevisiae deletion strains, locus YJR016C, strain ILV3, hits give low values 0.982 | S. cerevisiae deletion strains, locus YJR066W, strain TOR1 (second series), hits give low values 0.976 | S. cerevisiae deletion strains, locus YJR066W, strain TOR1, hits give low values 0.957 | S. cerevisiae deletion strains, locus YKL048C, strain ELM1, hits give low values 0.969 | S. cerevisiae deletion strains, locus YKL067W, strain YNK1, hits give low values 0.979 | S. cerevisiae deletion strains, locus YKL101W, strain HSL1, hits give low values 0.967 | S. cerevisiae deletion strains, locus YKL193C, strain SDS22, hits give low values 0.976 | S. cerevisiae deletion strains, locus YKL203C, strain TOR2, hits give low values 1.01 | S. cerevisiae deletion strains, locus YLR113W, strain HOG1, hits give low values 0.903 | S. cerevisiae deletion strains, locus YLR133W, strain CKI1, hits give low values 0.968 | S. cerevisiae deletion strains, locus YLR403W, strain SFP1, hits give low values 0.969 | S. cerevisiae deletion strains, locus YML070W, strain DAK1, hits give low values 0.999 | S. cerevisiae deletion strains, locus YMR001C, strain CDC5, hits give low values 0.978 | S. cerevisiae deletion strains, locus YMR205C, strain PFK2 (second series), hits give low values 0.974 | S. cerevisiae deletion strains, locus YMR277W, strain FCP1, hits give low values 0.974 | S. cerevisiae deletion strains, locus YNL006W, strain LST8, hits give low values 0.975 | S. cerevisiae deletion strains, locus YNL020C, strain ARK1, hits give low values 0.96 | S. cerevisiae deletion strains, locus YNL161W, strain CBK1, hits give low values 0.974 | S. cerevisiae deletion strains, locus YNL183C, strain NPR1, hits give low values 0.939 | S. cerevisiae deletion strains, locus YNL207W, strain RIO2, hits give low values 0.97 | S. cerevisiae deletion strains, locus YNL222W, strain SSU72, hits give low values 0.976 | S. cerevisiae deletion strains, locus YNL307C, strain MCK1 (second series), hits give low values 0.984 | S. cerevisiae deletion strains, locus YOL078W, strain AVO1, hits give low values 0.973 | S. cerevisiae deletion strains, locus YOL136C, strain PFK27, hits give low values 0.964 | S. cerevisiae deletion strains, locus YOR061W, strain CKA2, hits give low values 0.957 | S. cerevisiae deletion strains, locus YOR119C, strain RIO1, hits give low values 0.977 | S. cerevisiae deletion strains, locus YOR231W, strain MKK1, hits give low values 0.926 | S. cerevisiae deletion strains, locus YOR329C, strain SCD5, hits give low values 0.979 | S. cerevisiae deletion strains, locus YPL031C, strain PHO85, hits give low values 0.947 | S. cerevisiae deletion strains, locus YPL153C, strain RAD53, hits give low values 0.962 | S. cerevisiae deletion strains, locus YPL204W, strain HRR25, hits give low values 0.98 | S. cerevisiae deletion strains, locus YPL209C, strain IPL1, hits give low values 0.982 | S. cerevisiae deletion strains, locus YPL256C, strain CLN2, hits give low values 0.899 | S. cerevisiae deletion strains, locus YPR025C, strain CCL1, hits give low values 0.977 | S. cerevisiae deletion strains, locus YPR106W, strain ISR1, hits give low values 0.984 | S. cerevisiae deletion strains, locus YPR111W, strain DBF20, hits give low values 0.971 | S. cerevisiae deletion strains, strain NNK1, hits give low values 0.984 | S. cerevisiae deletion strains, strain TSCII, hits give low values 0.978

CCCc1cc(=O)c2ccc(O)cc2o1
inactive: [17] 0.975 | [20] 1 | [36] 0.976 | [21] 0.947 | S. cerevisiae deletion strains, locus YDL134C, strain PPH21, hits give low values 0.996 | [18] 0.967 | [22] 1 | [5] 0.969 | [23] 0.919 | [24] 1.03 | [26] 1 | [7] 1.01 | [27] 0.957 | [28] 0.986 | [29] 0.964 | [30] 1.01 | [31] 1.02 | [32] 0.998 | [19] 0.995 | [8] 0.97 | [9] 0.993 | [33] 0.971 | [13] 0.966 | [34] 0.985 | S. cerevisiae deletion strains, locus YOL006C, strain TOP1, hits give low values 0.933 | [15] 1.05 | [16] 0.988 | [35] 0.943

From PubChem BioAssay AID1159580 (chemical genetic matrix, 2015)
